From PubChem BioAssay
Rows were chosen to be rich in hits. Some 3.6% of all compounds tested hit in one or more screens of this group.
S16 viability = S16 Schwann cell cytotoxicity | S16 Pmp22-F2sN Schwann cells viability, CellTiter-Glo, 24 h | Potency, µM (highest dose often 57.5 µM), actives largely listed as cytotoxic | AID 1508642 | 0.48% of 43,000 active; also: nearly all actives have a fitted effect of over 65% in size
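Viability was measured by CellTiter-Glo luminescence (15 min, room temperature). This followed 24 h at 37 °C of compound exposure (23 nL pin transfer) in S16 Pmp22-F2sN Schwann cells, 500-1,000 per well.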
mTORC1 inh = mTORC1 pathway inhibition measured by phospho-rpS6. Potency, µM (highest dose often 38.3 µM), usual class: inhibitors. Tsc2-/- p53-/- MEF, phospho-rpS6 immunofluorescence/PI, 24 h. 0.78% of 44,000 active; also: nearly all actives have a fitted effect of over 50% in size
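Compounds act on Tsc2-/-, p53-/- fibroblasts carrying an empty vector for 24 h before fixation and dual staining for phospho-S6 and DNA (propidium iodide). Values are percentages of cells above a rapamycin-defined pS6/PI threshold.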
OvCa metastasis = inhibitors of ovarian cancer cell adhesion and invasion in omental model; SKOV3ip1-GFP adhesion/invasion on 3D omental model, fluorescence; Potency, µM (top dose mostly 45.8 µM), hits mostly inhibitors; 0.1% of 46,000 active; AID 1963576; also: nearly all actives have a fitted effect of over 65% in size
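Adhesion/invasion was scored as fixed GFP-labeled SKOV3ip1 cell counts (488/509 nm), normalized to DMSO and tomatine controls. Cancer cells in serum-free medium, with four compound doses (0.36-46 umol/L), sat 2 hr at RT then 16 hr at 37 C on a 48 hr fibroblast/mesothelial/ECM culture.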
HTT promoter inh = inhibits huntingtin promoter activity | Potency, µM (titrated, usually from 57.5 µM), most hits filed as inhibitors | HEK293 HTT promoter firefly luciferase reporter, 24 h | AID 1508623 | 0.93% of 48,000 active; also: nearly all actives have a fitted effect of over 50% in size
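Firefly luciferase readout (Dual-Glo, 10 min RT) after 24 h, 37 °C compound exposure (final up to 57.5 uM) of HEK293 reporter cells cultured 24 h beforehand; PTC124 at 50 uM final as control inhibitor; activity scaled vehicle 0%, zero RLU -100%.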
PMP22 txn = PMP22 gene transcription modulation; S16 Pmp22-F2sN Schwann cells (luciferase reporters placed in the Pmp22 gene), FLuc/NLuc coincidence luminescence, 24 h; Potency, µM (doses to about 57.5 µM), usual class: inhibitors; 2% of 43,000 active; active = clear falling dose curves in both reporters; inconclusive = both reporters move, but less clearly or upward; inactive = either reporter flat; the % is the NLuc reporter signal
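Luminescent read-out of sequential FLuc and NLuc signals from a reporter embedded in the Pmp22 3' UTR of S16 Schwann cells, taken after 24 h compound exposure at 37C; compounds reducing both signals score as inhibitors of expression.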
HTT-AS act = HTT-AS promoter activation; 0.24% of 48,000 active; HEK293 HTT-AS promoter firefly luciferase reporter, 24 h; response scale: percent change from vehicle, -100% = no light; Potency, µM (titrated, usually from 57.5 µM), hits mostly activators; AID 1508624; also: nearly all actives have a fitted effect of over 55% in size
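Quantitative HTS used concentration series of up to 57.5 uM final on HEK293 luciferase reporter cells, 24 h at 37 degrees C. Readout was Dual-Glo firefly luminescence.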
Hits are given with their value; ! = a repeat was not active. Unless noted, calls follow the shape of the dose curve; as a rule, active = well fitted curve in the direction sought with a large enough effect; inconclusive = small, poorly fitted or top-dose-only effect, or another doubt; inactive = no such curve, though single readings can be large; an effect the other way counts as inactive or inconclusive.

`Cc1c(Cl)cccc1-c1ccc(C(=O)Nc2ccc3oc(-c4cccnc4)nc3c2)o1` gave S16 viability inactive, mTORC1 inh 13.1µM, OvCa metastasis inconclusive, HTT promoter inh inconclusive, PMP22 txn inactive and HTT-AS act inactive.
For CCOC(=O)c1ccc(NC(=O)CC2Nc3cccc4cccc(c34)NC2=O)cc1 (configuration not stated) the results were S16 viability inactive, mTORC1 inh inactive, OvCa metastasis inactive, HTT promoter inh inconclusive, PMP22 txn inconclusive and HTT-AS act inactive.
CCOC(=O)c1cc(-c2ccccc2)n(CCC(=O)Nc2cc(C)cc(C)c2)c1C was read as S16 viability inactive, mTORC1 inh inactive, OvCa metastasis inactive, HTT promoter inh inconclusive, PMP22 txn inactive and HTT-AS act inactive.
`CCOC(=O)c1cnc2ccc(Cl)cc2c1Nc1ccc(N2CCOCC2)cc1` gave S16 viability inconclusive, mTORC1 inh inactive, OvCa metastasis inactive, HTT promoter inh inactive, PMP22 txn inconclusive and HTT-AS act inactive.
Screening Cc1cccc(Cn2nnc(C(=O)Nc3cc(C)ccc3C)c2N)c1 returned S16 viability inactive, mTORC1 inh inactive, OvCa metastasis inactive, HTT promoter inh inconclusive, PMP22 txn inconclusive and HTT-AS act inactive.
For Cc1ccccc1CS(=O)(=O)c1ncc(Cl)c(C(=O)Nc2nnc(C(C)C)s2)n1 the results were S16 viability inconclusive, mTORC1 inh 9.27µM, OvCa metastasis inconclusive, HTT promoter inh inconclusive, PMP22 txn 6.96µM and HTT-AS act inactive.
`Cc1ccc(NC(=O)c2nnn(Cc3cccc(C(F)(F)F)c3)c2N)c(C)c1` gave S16 viability inconclusive, mTORC1 inh inconclusive, OvCa metastasis inactive, HTT promoter inh inactive, PMP22 txn 6µM and HTT-AS act inactive.
`CCCN(c1ccccc1CC)S(=O)(=O)c1ccc2c(c1)CC(C)N2C(=O)C1CC1` (configuration not stated) gave S16 viability inactive, mTORC1 inh inactive, OvCa metastasis inactive, HTT promoter inh 22µM, PMP22 txn inconclusive and HTT-AS act inactive.
Screening COc1ccc(-c2nc3ccccc3s2)cc1NC(=O)c1ccccc1F returned S16 viability inactive, mTORC1 inh inactive, OvCa metastasis inactive, HTT promoter inh inactive, PMP22 txn inactive and HTT-AS act inactive.
Screening CS(=O)(=O)c1ncc(Cl)c(C(=O)Nc2c(C(=O)Nc3ccccc3)oc3ccccc23)n1 returned S16 viability inconclusive, mTORC1 inh inactive, OvCa metastasis inactive, HTT promoter inh inactive, PMP22 txn inconclusive and HTT-AS act inactive.
Screening COC(=O)C=CC(=O)OC returned OvCa metastasis inactive, HTT promoter inh inconclusive and HTT-AS act inactive.
Screening CCc1ccc(-n2c(=O)c3c4c(sc3n(CC(=O)c3ccc(F)cc3)c2=O)CCC4)cc1 returned S16 viability inactive, mTORC1 inh 5.2µM, OvCa metastasis inactive, HTT promoter inh inactive, PMP22 txn inconclusive and HTT-AS act inactive.
For CCOC(=O)c1c(NC(=O)c2ccc(S(=O)(=O)N(CCOC)CCOC)cc2)sc2c1CC(C)(C)NC2(C)C the results were S16 viability inconclusive, mTORC1 inh 11.7µM, OvCa metastasis inconclusive, HTT promoter inh inactive, PMP22 txn inactive and HTT-AS act inactive.
Screening COc1ccc(-c2nc3ccccc3s2)cc1NC(=O)c1cccc([N+](=O)[O-])c1C returned S16 viability inactive, mTORC1 inh inactive, OvCa metastasis inactive, HTT promoter inh inactive, PMP22 txn inconclusive and HTT-AS act 2µM.
For CC(C)Oc1ccc2c(=O)c(-c3ccccc3)coc2c1 the results were OvCa metastasis inactive, HTT promoter inh inactive and HTT-AS act 0.86µM!.
`COc1ccc(N2CCN(C(=O)c3nc(SC)ncc3Cl)CC2)cc1` gave S16 viability inactive, mTORC1 inh inactive, OvCa metastasis inactive, HTT promoter inh inactive, PMP22 txn inactive and HTT-AS act inactive.
O=C(O)CCCCCC(=O)NN=C1CCCC1 was read as OvCa metastasis inactive, HTT promoter inh inactive and HTT-AS act inactive.
Cn1ccc2c(OCC(=O)Nc3ccc(OC(F)(F)F)cc3)cccc2c1=O was read as S16 viability inconclusive, mTORC1 inh inactive, OvCa metastasis inactive, HTT promoter inh 20µM, PMP22 txn inconclusive and HTT-AS act inactive.
Screening CC(C)c1ccc(NC(=O)CSC2=Nc3ccccc3C3=NC(CCC(=O)NCc4ccc(F)cc4)C(=O)N23)cc1 (configuration not stated) returned S16 viability 28µM, mTORC1 inh inconclusive, OvCa metastasis inactive, HTT promoter inh inconclusive, PMP22 txn inconclusive and HTT-AS act inactive.
CCCS(=O)(=O)c1ncc(Cl)c(C(=O)N(Cc2ccccc2)Cc2ccco2)n1 was read as S16 viability 2.24µM, mTORC1 inh 16.5µM, OvCa metastasis 2.24µM, HTT promoter inh inconclusive, PMP22 txn 6.45µM and HTT-AS act inactive.
CCc1c(C)sc2c1CCN(Cc1ccc(F)cc1)C2c1ccccc1 (configuration not stated) was read as S16 viability 8.9µM, mTORC1 inh inactive, OvCa metastasis inactive, HTT promoter inh inconclusive, PMP22 txn inconclusive and HTT-AS act inactive.
`CCCCCCCCCCCCCC(=O)N[C@H](CO)[C@H](O)c1ccc([N+](=O)[O-])cc1` gave OvCa metastasis inactive, HTT promoter inh inactive and HTT-AS act inactive.
`COc1cc2nc(-c3cc(F)ccc3O)nc(N[C@@H]3CNC[C@@H]3C(C)(C)O)c2cc1OC` gave OvCa metastasis inconclusive, HTT promoter inh inconclusive and HTT-AS act inactive.
Screening C[C@]12CC[C@@H]3c4ccc(O)cc4C[C@@H](CCCCCCCCCS(=O)CCCC(F)(F)C(F)(F)F)[C@H]3[C@H]1CC[C@H]2O (some centres not stated) returned OvCa metastasis inactive, HTT promoter inh inactive and HTT-AS act inactive.
For CCS(=O)(=O)c1ncc(Cl)c(C(=O)Nc2c(C(=O)Nc3cccc(C)c3)oc3ccccc23)n1 the results were S16 viability 2.24µM, mTORC1 inh inconclusive, OvCa metastasis inactive, HTT promoter inh inactive, PMP22 txn 3.18µM and HTT-AS act inactive.
CCC[C@H]1C[C@H](C(=O)N[C@@H]([C@@H]2O[C@@H](SC)[C@@H](O)[C@@H](O)[C@@H]2O)[C@H](C)Cl)N(C)C1 was read as OvCa metastasis inactive, HTT promoter inh inactive and HTT-AS act inactive.
Screening O=C(Nc1ccc(Br)cc1)c1ccc(F)c(S(=O)(=O)N2CCCc3ccccc32)c1 returned S16 viability inactive, mTORC1 inh inactive, OvCa metastasis inactive, HTT promoter inh 2.24µM, PMP22 txn inconclusive and HTT-AS act inactive.
